From PubChem
PLK1 PBD inh: PLK1 (human) polo-box domain binding inhibition | Plk1 PBD binding of FITC phosphopeptide, fluorescence polarization | Potency, µM, for the others: max response, negative = inhibition, actives largely listed as inhibitors | hit rate 2.8% among 360,000 | AID 720504; also: potency is read from the fitted curve at half-maximal effect; series mostly up to about 57 µM; % is scaled to controls: 0 for no effect and ±100 for the full control effect; nearly all actives have a fitted effect of over 65% in size
Vif-APOBEC3G blk: Vif-A3G binding inhibition; HeLa A3G-eYFP + Vif (tagged APOBEC3G with the HIV-1 protein that degrades it), YFP fluorescence, overnight; Q9HC16; Potency, µM (top dose mostly 46.1 µM), without a hit: at the top dose activity, negative = active, actives largely listed as inhibitors; AID 602310; hit rate 0.076% among 410,000; also: potency is read from the fitted curve at half-maximal effect; % is scaled to controls: 0 for no effect and ±100 for the full control effect; nearly all actives have a fitted effect of over 60% in size
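Read-out is eYFP fluorescence (Ex 488/Em 500-530) from Vif-expressing HeLa A3G-eYFP cells; more signal means A3G escaped Vif-mediated degradation. Cells plated overnight, compound pinned in, incubated overnight at 37 deg C.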
VDR inh: inhibitors of human vitamin D receptor. AID 504847. hit rate 0.93% among 400,000. Potency, µM, for the others: max response, negative = inhibition, usual class: inhibitors. VDR-SRC2-3 peptide fluorescence polarization, 2 h; also: potency is read from the fitted curve at half-maximal effect; % is scaled to controls: 0 for no effect and ±100 for the full control effect
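Signal is fluorescence polarization, reporting how far test compounds block the interaction of VDR with the SRC2-3 coregulator peptide after a 2 h room-temperature incubation.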
TSHR antag: blocks TSH signaling through the human TSH receptor; P16473; TSHR-expressing cells, TSH-stimulated cAMP HTRF, 2 h; stronger effect = lower value; activity change, negative = inhibition, % at 11.5 µM; hit rate 0.2% among 330,000; AID 504810;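 active = activity change below a set negative limit, meaning inhibition stronger than a set level, cut at about -70% in these data; inconclusive = activity change between two set negative limits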; also: % is scaled to controls: 0 for no effect and ±100 for the full control effect
Target sequence (P16473 whole entry, looked up): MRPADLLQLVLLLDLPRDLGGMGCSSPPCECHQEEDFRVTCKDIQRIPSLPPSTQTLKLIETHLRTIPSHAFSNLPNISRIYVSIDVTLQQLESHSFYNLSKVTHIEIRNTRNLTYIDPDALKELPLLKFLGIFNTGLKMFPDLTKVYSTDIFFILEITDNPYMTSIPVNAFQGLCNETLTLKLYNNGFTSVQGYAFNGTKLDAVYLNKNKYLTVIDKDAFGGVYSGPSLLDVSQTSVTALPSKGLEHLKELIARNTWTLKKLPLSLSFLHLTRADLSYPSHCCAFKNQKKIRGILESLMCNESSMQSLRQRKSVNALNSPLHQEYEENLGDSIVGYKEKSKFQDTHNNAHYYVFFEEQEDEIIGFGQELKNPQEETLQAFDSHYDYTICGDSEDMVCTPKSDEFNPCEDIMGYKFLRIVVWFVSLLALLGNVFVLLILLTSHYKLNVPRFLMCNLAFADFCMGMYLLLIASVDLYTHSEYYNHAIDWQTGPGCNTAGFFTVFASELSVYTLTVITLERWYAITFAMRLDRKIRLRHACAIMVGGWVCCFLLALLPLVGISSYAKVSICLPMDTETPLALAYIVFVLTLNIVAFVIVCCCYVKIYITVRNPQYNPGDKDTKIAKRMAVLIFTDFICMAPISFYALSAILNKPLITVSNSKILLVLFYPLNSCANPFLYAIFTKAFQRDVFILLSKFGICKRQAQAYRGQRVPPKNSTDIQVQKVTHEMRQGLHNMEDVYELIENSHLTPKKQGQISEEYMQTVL
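Competitive HTRF cAMP read-out (cryptate anti-cAMP antibody, cAMP-d2; 30 min, room temperature) in freshly harvested TSHR cells. Compounds added before TSH at EC80 (4nM final), followed by 2 hours' incubation at 37 deg C.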
Vif-A3F inh: blocks the Vif interaction with APOBEC3F | hit rate 0.2% among 390,000 | HeLa A3F-eYFP + Vif (tagged APOBEC3F with the HIV-1 protein that degrades it), YFP fluorescence increase | Potency, µM (top dose mostly 46.1 µM), inactives show top-dose activity, negative = active; also: potency is read from the fitted curve at half-maximal effect; % of control where 0% means no effect; nearly all actives have a fitted effect of over 65% in size
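HeLa cells stably expressing A3F-eYFP plus Vif, plated and incubated overnight at 37 deg C, then exposed to compounds overnight at 37 deg C. Blocked degradation read as raised yellow fluorescence (Ex 488/Em 500-530).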
TbPYK confirm: Trypanosoma brucei pyruvate kinase inhibition, cherry-pick confirmation | shares compounds with PLK1 PBD inh | recombinant TbPYK, Kinase-Glo ATP luminescence | Potency, µM (series often up to 76.9 µM), without a hit: top-dose activity change, negative = inhibition, most hits filed as inhibitors | hit rate 67% among 890; also: potency is read from the fitted curve at half-maximal effect; % is scaled to controls: 0 for no effect and ±100 for the full control effect; nearly all actives have a fitted effect of over 70% in size
TbPYK ADP-Glo: TbPYK inhibition, orthogonal confirmation. shares compounds with PLK1 PBD inh. recombinant TbPYK, ADP-Glo luminescence, 60 min. Potency, µM (highest dose often 76.9 µM), inactives show top-dose activity change, negative = inhibition, usual class: inhibitors. hit rate 62% among 890. AID 720584; also: potency is read from the fitted curve at half-maximal effect; % is scaled to controls: 0 for no effect and ±100 for the full control effect; nearly all actives have a fitted effect of over 75% in size
Starred values were filed as active, the others as inactive. The list is not random: actives were taken first. Their share in the collection is about 3.1%. Unless noted, calls follow the shape of the dose curve; as a rule, active = well fitted curve in the direction sought with a large enough effect; inconclusive = small, poorly fitted or top-dose-only effect, or another doubt; inactive = no such curve, though single readings can be large; an effect the other way counts as inactive or inconclusive.

How did O=C(Nc1ccc(Oc2ccccc2)cc1)c1ccc(F)c(S(=O)(=O)N2CCN(c3ccccc3F)CC2)c1 do in these assays?
Vif-APOBEC3G blk: 10.2%; VDR inh: 13.4%; Vif-A3F inh: 2.9%

How did O=C(CN1CCN(c2ccc(O)cc2)CC1)Nc1ccc2c(c1)OCCO2 do in these assays?
PLK1 PBD inh: 10.4%; Vif-APOBEC3G blk: -3.7%; VDR inh: -18.1%; TSHR antag: -0.7; Vif-A3F inh: -1.8%; TbPYK confirm: 22.4µM*; TbPYK ADP-Glo: 31.6µM*

How did Cc1ccc(NNS(=O)(=O)c2ccc(C)cc2)cc1 do in these assays?
PLK1 PBD inh: 3.77µM*; Vif-APOBEC3G blk: -5.3%; VDR inh: inconclusive; TSHR antag: 0.7; Vif-A3F inh: 0.4%; TbPYK confirm: 8.91µM*; TbPYK ADP-Glo: inconclusive

Results for C=C1C=C(C(F)F)n2ncc(C(=O)Nc3cccc(CC)c3)c2N1 ?
Vif-APOBEC3G blk: 3.2%

How did Cc1ccc2c(c1)c(=O)c(C(=O)c1ccc3c(c1)OCO3)cn2Cc1cccc(F)c1 do in these assays?
Vif-APOBEC3G blk: 5.6%; VDR inh: 6.4%; Vif-A3F inh: -3.0%

How did CCN1/C(=C/C(C)=C/c2sc3ccccc3[n+]2CC)Sc2ccccc21 do in these assays?
PLK1 PBD inh: 13.7%; Vif-APOBEC3G blk: 13.6%; VDR inh: -27.4%; TSHR antag: -16.8; Vif-A3F inh: inconclusive; TbPYK confirm: inconclusive; TbPYK ADP-Glo: -9.5%

What do the screens show for `CN(C(=O)CSc1nnc(-c2ccc(F)cc2)n1C)C1CCS(=O)(=O)C1` (stereo not given)?
PLK1 PBD inh: -3.5%; Vif-APOBEC3G blk: -0.1%; VDR inh: -2.5%; Vif-A3F inh: 0.1%

How did COC(=O)c1nc(NC(=O)c2ccccc2Cl)n[nH]1 do in these assays?
PLK1 PBD inh: inconclusive; Vif-APOBEC3G blk: -2.5%; VDR inh: -16.2%; TSHR antag: -0.6; Vif-A3F inh: -6.7%

How did Cc1c(Cc2ccc3c(c2)OCO3)sc(NC(=O)C(C)(C)C)c1C#N do in these assays?
PLK1 PBD inh: 2.2%; Vif-APOBEC3G blk: -7.4%; VDR inh: 5.3%; TSHR antag: -2.3; Vif-A3F inh: -21.4%

How did O=C(NCCCN1CCN(c2ccc(F)cc2)CC1)c1ccc2nc(Cc3ccccc3)oc2c1 do in these assays?
Vif-APOBEC3G blk: 2.1%; VDR inh: 0.0%; Vif-A3F inh: -3.1%

How did COc1cc(OC)c(C2CC(=O)N3CN(c4ccc(C)cc4)CSC3=C2C#N)cc1OC (stereo not given) do in these assays?
PLK1 PBD inh: 21.2µM*; Vif-APOBEC3G blk: -7.6%; VDR inh: 44.7µM*; TSHR antag: -14.3; Vif-A3F inh: -0.6%; TbPYK confirm: 1.41µM*; TbPYK ADP-Glo: 1.26µM*

What do the screens show for `COCc1ccc(CN2CCCC(CCC(=O)NCc3ccc(C)o3)C2)o1` (stereo not given)?
PLK1 PBD inh: 2.2%; Vif-APOBEC3G blk: -5.7%; VDR inh: 0.1%; TSHR antag: 5.4; Vif-A3F inh: -2.4%

Results for Cc1ccc(C(=O)OC[C@H]2O[C@H](Cl)C[C@@H]2OC(=O)c2ccc(C)cc2)cc1 ?
VDR inh: -24.9%

Results for Cc1cc(C2=NNC(=Nc3ccccc3)SC2)c(C)n1C ?
PLK1 PBD inh: -5.0%; Vif-APOBEC3G blk: 2.3%; VDR inh: -8.5%; TSHR antag: -11.9; Vif-A3F inh: -25.7%; TbPYK confirm: inconclusive; TbPYK ADP-Glo: 14.1µM*

How did Cc1ccc(-c2nc(N)s[n+]2-c2ccccc2)cc1 do in these assays?
PLK1 PBD inh: 3.77µM*; Vif-APOBEC3G blk: 0.6%; VDR inh: -25.5%; TSHR antag: 38.4; Vif-A3F inh: -3.3%; TbPYK confirm: 2.24µM*; TbPYK ADP-Glo: 6.31µM*

Results for COc1ccc(/C=C2\SC(c3ccc(C)cc3)=NC2=O)cc1OC ?
PLK1 PBD inh: -19.9%; Vif-APOBEC3G blk: 2.6%; VDR inh: inconclusive; TSHR antag: -10.4; Vif-A3F inh: -10.5%; TbPYK confirm: 35.5µM*; TbPYK ADP-Glo: 10µM*
